Laboratory results from PMC9911399, “Two distinct binding modes provide the RNA-binding protein RbFox with extraordinary sequence specificity”.
Numbering of substitutions follows the chain as printed; changes in the protein carry UniProt numbers. Whole data set: some 16,000 sequences, median “ka relative to ugcaugu” near 0.096, cut for the highest 2% near 0.35. The sample holds the highest values, similar sequences and a random draw of the others, so the mix is not that of the screen.

T1: RBFOX1 RRM RbFoxmut (Fox-RRM*) (Homo sapiens, UniProt Q9NWB1 109-208, R118D;E147R;N151S;E152T)
T1 sequence: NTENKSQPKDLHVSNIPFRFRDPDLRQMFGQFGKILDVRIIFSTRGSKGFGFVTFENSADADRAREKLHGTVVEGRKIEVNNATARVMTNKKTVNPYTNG

B1: AAAUCUA (DNA:RNA)
RNA: GGGAGACCGGAAUUCAGAUUGUCCAAAUCUAUUAAAUCCCGUCGUAGCCACCA
DNA 1: CAATCTGAATTCCGGTCTCCC
DNA 2: TGGTGGCTACGACGGGATT
B2: ACCACCC (DNA:RNA)
RNA: B1 RNA with A26C, A27C, U28A, U30C, A31C
DNA 1: CAATCTGAATTCCGGTCTCCC
DNA 2: TGGTGGCTACGACGGGATT
B3: UCUGUUU (DNA:RNA)
RNA: B1 RNA with A25U, A26C, A27U, U28G, C29U, A31U
DNA 1: CAATCTGAATTCCGGTCTCCC
DNA 2: TGGTGGCTACGACGGGATT
B4: CGUCGUG (DNA:RNA)
RNA: B1 RNA with A25C, A26G, A27U, U28C, C29G, A31G
DNA 1: CAATCTGAATTCCGGTCTCCC
DNA 2: TGGTGGCTACGACGGGATT
B5: UGCACGG (DNA:RNA)
RNA: B1 RNA with A25U, A26G, A27C, U28A, U30G, A31G
DNA 1: CAATCTGAATTCCGGTCTCCC
DNA 2: TGGTGGCTACGACGGGATT
B6: UGCACGU (DNA:RNA)
RNA: B1 RNA with A25U, A26G, A27C, U28A, U30G, A31U
DNA 1: CAATCTGAATTCCGGTCTCCC
DNA 2: TGGTGGCTACGACGGGATT
B7: UGCACGA (DNA:RNA)
RNA: B1 RNA with A25U, A26G, A27C, U28A, U30G
DNA 1: CAATCTGAATTCCGGTCTCCC
DNA 2: TGGTGGCTACGACGGGATT
B8: CUGCACC (DNA:RNA)
RNA: GGGAGACCGGAAUUCAGAUUGUCCCUGCACCUUAAAUCCCGUCGUAGCCACCA
DNA 1: CAATCTGAATTCCGGTCTCCC
DNA 2: TGGTGGCTACGACGGGATT
B9: UGCACCA (DNA:RNA)
RNA: B1 RNA with A25U, A26G, A27C, U28A, U30C
DNA 1: CAATCTGAATTCCGGTCTCCC
DNA 2: TGGTGGCTACGACGGGATT
B10: UGCCACG (DNA:RNA)
RNA: B8 RNA with C25U, U26G, G27C, C31G
DNA 1: CAATCTGAATTCCGGTCTCCC
DNA 2: TGGTGGCTACGACGGGATT
B11: CUGCACG (DNA:RNA)
RNA: B8 RNA with C31G
DNA 1: CAATCTGAATTCCGGTCTCCC
DNA 2: TGGTGGCTACGACGGGATT
B12: UGCACCG (DNA:RNA)
RNA: B1 RNA with A25U, A26G, A27C, U28A, U30C, A31G
DNA 1: CAATCTGAATTCCGGTCTCCC
DNA 2: TGGTGGCTACGACGGGATT
B13: CCUGCAC (DNA:RNA)
RNA: B8 RNA with U26C, G27U, C28G, A29C, C30A
DNA 1: CAATCTGAATTCCGGTCTCCC
DNA 2: TGGTGGCTACGACGGGATT
B14: GUCUGGU (DNA:RNA)
RNA: B1 RNA with A25G, A26U, A27C, C29G, U30G, A31U
DNA 1: CAATCTGAATTCCGGTCTCCC
DNA 2: TGGTGGCTACGACGGGATT
B15: AAACGGC (DNA:RNA)
RNA: B1 RNA with U28C, C29G, U30G, A31C
DNA 1: CAATCTGAATTCCGGTCTCCC
DNA 2: TGGTGGCTACGACGGGATT
B16: UCAUAGC (DNA:RNA)
RNA: B1 RNA with A25U, A26C, C29A, U30G, A31C
DNA 1: CAATCTGAATTCCGGTCTCCC
DNA 2: TGGTGGCTACGACGGGATT
B17: ACGGCGA (DNA:RNA)
RNA: B1 RNA with A26C, A27G, U28G, U30G
DNA 1: CAATCTGAATTCCGGTCTCCC
DNA 2: TGGTGGCTACGACGGGATT
B18: CUUUAUC (DNA:RNA)
RNA: B8 RNA with G27U, C28U, C30U
DNA 1: CAATCTGAATTCCGGTCTCCC
DNA 2: TGGTGGCTACGACGGGATT
B19: AAGCCUG (DNA:RNA)
RNA: B1 RNA with A27G, U28C, A31G
DNA 1: CAATCTGAATTCCGGTCTCCC
DNA 2: TGGTGGCTACGACGGGATT
B20: CAGGCUA (DNA:RNA)
RNA: B1 RNA with A25C, A27G, U28G
DNA 1: CAATCTGAATTCCGGTCTCCC
DNA 2: TGGTGGCTACGACGGGATT

Molecular target: T1, RBFOX1 RRM RbFoxmut (Fox-RRM*)
Test: EMSA; HiTS-Eq, 1 nM pool, 10 min; buffer printed only for the single-RNA assays: 10 mM Tris pH 7.5, 150 mM NaCl, 3.4 mM EDTA, 0.001% NP-40, 30 C
Settings: tags: His6 N-terminal (pET28a); label: 5' 32P
Method in brief: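 Purified RbFox RRM, wild type or mutant, was incubated for 10 min in 50 µL with 1 nM of a 5′-radiolabelled RNA pool carrying 7 randomized nucleotides, whose flanks were annealed to DNA oligonucleotides, over a series of increasing protein concentrations. Unbound RNA was resolved on 8% native PAGE, cut out, reverse-transcribed, barcoded by PCR and sequenced on an Illumina HiSeq 2500. Relative association constants were derived from changes in read counts for each RNA species versus the control reaction and normalised to the cognate motif.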

Point of comparison: B17, binding signal 0.1 KA relative to UGCAUGU. Against it:
- B1 — lower, 0.088 KA relative to UGCAUGU
- B2 — lower, 0.0531 KA relative to UGCAUGU
- B3 — lower, 0.0825 KA relative to UGCAUGU
- B4 — higher, 0.156 KA relative to UGCAUGU
- B5 — higher, 0.308 KA relative to UGCAUGU
- B6 — higher, 0.362 KA relative to UGCAUGU
- B7 — higher, 0.368 KA relative to UGCAUGU
- B8 — higher, 0.141 KA relative to UGCAUGU
- B9 — higher, 0.158 KA relative to UGCAUGU
- B10 — higher, 0.158 KA relative to UGCAUGU
- B11 — higher, 0.626 KA relative to UGCAUGU
- B12 — higher, 0.223 KA relative to UGCAUGU
- B13 — lower, 0.09 KA relative to UGCAUGU
- B14 — higher, 0.192 KA relative to UGCAUGU
- B15 — lower, 0.085 KA relative to UGCAUGU
- B16 — higher, 0.116 KA relative to UGCAUGU
- B18 — lower, 0.0598 KA relative to UGCAUGU
- B19 — lower, 0.0848 KA relative to UGCAUGU
- B20 — lower, 0.0916 KA relative to UGCAUGU
